Measured values published in the supplement of paper PMC11417369.
The full ranking holds about 25,000 sequences; the median of “ln(normalized median fluorescence intensity)” is about 6.7, and the highest 2% start at about 10. The list comes from a sample in which the highest values are over-represented; it also holds similar and randomly drawn sequences.

Tested on: PfHDP1 homeodomain (GST-tagged)
Test: gcPBM binding intensity (ln(normalized median fluorescence intensity)); higher = stronger DNA binding
Method in brief: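 Plasmodium falciparum DNA-binding domains carrying a GST tag were expressed in E. coli and applied for 1 h, at about 25 μg on average, to an Agilent 4 × 180k array. The array held primer-extended double-stranded 36-bp intergenic genomic probes together with negative controls, and binding took place in 1× PBS with 1% milk, 0.2 mg/ml BSA, 0.5% salmon testes DNA and 0.03% Triton X-100. An Alexa488 anti-GST antibody detected bound protein, and the array was scanned at 488 nm. Binding intensity is taken as the highest Masliner-normalised natural-log median intensity across replicate spots of either probe orientation.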

Sequence	gcPBM binding intensity (ln)
AAATGAATATTCATAGTGCAATATATAAATGAAAAT	9.5
GTATGTATATATATATGTACATACTGTTTATCGTTA [XGTACX_site6168]	6.4
GATCCTGGTTCTTGTGGTACTTGTTCATTTGTTATA [XGTACX_site7164]	6.69
TATTCATATTTAAAGGTGCAATATTTATTTTGTACA	9.16
ATACATGTTTTATGTGCACACAAAGTTGTTATGAGG [CACACA_site4032]	10.8
TACAACAATTTTTGCACACACCAAAACATAAAATAA [CACACA_site4964]	10.3
ATATAATTAAAATGCTCACACACATAAAAAAAAATT [CACACA_site2148]	8.58
ATATTTAAAAATATAGTGCAATTATTCTAATGTGTT	8.89
ATAAACATGGAAATGTATTAAAAGCAAGTATATAAA [XGTACX_negctrl_site516]	6.66
CACAAAATAAATTAAACACACAACATCATATATGTA [CACACA_site846]	6.57
TCACTTTTTATTAAATGTACATGCTTTCATTTTCAT [XGTACX_site8139]	6.78
GAAATTAAAAAATTTATGCACACTTTAAAAAAAAAA [CACACA_site3769]	9.28
TATAAAAATAAGCACACACACAAATATATATTTATT [CACACA_site922]	6.77
ATGATATATTTAATAGTGCACTAATTAAAATTATTA [GTGCAC_site9418]	10.8
TATGCACACAATATATGTACTTATATATTTTAAAAA [XGTACX_site5482]	9.96
TCCTTTTTTTTTTATGCACACACAATTATACATTCC [CACACA_site9287]	10.5
TATTCGAACAAAAATACATGCACATATGCATAATAA [TGCATGCA_site171]	10
AAAATTAAAATAGTAATACACACTTCATAGGAAATG [CACACA_site1762]	6.02
CAATGCTTTATCAATACATGCATATATATAGAAATA [TGCATGCA_site857]	6.46
ATATTTTACATATTTGCACACATATATTTAAATACA [CACACA_site4628]	10.3
TTTATATATAAATATATATATATATATATATATATA [TGCATGCA_negctrl_site121]	9.28
AAAATATAGGTATGCACACACATATACTTCTGTGCA [CACACA_site1409]	10
AAAATATAATATAATGCACACATAAACAAAAAAAAA [CACACA_site8161]	10.1
TGTGCCCAAAATTATGCACACACCTAAAATTAATTT [CACACA_site2914]	10.5
TAATATTATTATTTTACACACTTTTTTCCTTTTATC [CACACA_site2457]	6.61

Sequence	gcPBM binding intensity (ln)
AAATGTATACACATGGTGCGTAATATATTATATATA [GTGCAC_site9877]	7.85
TATTATAATTTTATATGTACACATATATAAATATAT [XGTACX_site4054]	6.29
AATAATAAAAAATATACACACATATATAAATAAATA [CACACA_site6164]	6.35
AAAGTTTTTATAAAAAAAAAAATAAATACCATATAT [XGTACX_negctrl_site113]	6.5
ATATTTATACTATACACACCCAATTTAAAAAAAAAT [CACACA_site1163]	7.11
AAATGTGAAAAAGAGTGTACCCGACTTGAAATTAAG [XGTACX_site8621]	6.92
AATTATGCACAAATCACACATATAAAATAAAAAGTG [CACACA_site4474]	11.1
TATATATATATATATATATATATGTATGTGCATTTA [TGCATGCA_negctrl_site53]	11.2
GTTGCACAATGTTACACACACAATATAGATCGTTAA [CACACA_site6717]	9.91
AATAATGAAGCTTATGCACACGTTCATTATTTATAT [CACACA_site5736]	10.6
ATTGCTTTTCTTTTTGCACACTTATGCATATATATA [CACACA_site2584]	10.4
CAATAAATCGAAATCGTGCACGGACACATGCAGTAG	10.9
GTCAAATTTTTGTGCACACATATATAGTTATTATTA [CACACA_site2241]	11.7
TATGAAAATATATATTGTACAGAATCTATAAAAAAT [XGTACX_site8030]	6.39
TATTCAGGTCCAATGGTGCAATATATTTTTGTAATA [GTGCAC_site9607]	10.6
CTATTTAAAATTTGAACACACATTATTTATTTTAAA [CACACA_site3114]	6.41
CCCACAGACGGACACACACACACACCGACACATATA [CACACA_site4356]	7.01
TGCACAAAATTATGCACACACCTAAAATTAATTTTT [CACACA_site5596]	10.8
AATATTTTAAATATTGCATGCAATGAAAAATGTAAA [TGCATGCA_site139]	7.73
TATGTACACCCATATACACACCTCTATAATATATAT [CACACA_site4563]	7.13
TTATATTTTTTAATTACACACAATTTTTATAAATAT [CACACA_site4148]	6.66
ACATTAAGACACATTGCACACGTGCACCCATAGAAA [CACACA_site8029]	10.5
AATTGTGCATTATATTGTACACGTGTTGTATATATT [XGTACX_site975]	10.8
TATATATAAATATATGTGCACTTTTTATATTTATAT	9.06
